Results: PubChem BioAssay (Tox21)
Several values for one entry are separate records, joined by “and”; a condition that tells them apart may be missing. Equal values may be shown once. Inconclusive results are not listed. Where a call stands in place of a potency, no number is given. A structure can be active in one record and inactive in another. Activity calls are given as the source filed them. Unless noted, the call rests on the fitted dose curve.

Key:
[1] = qHTS assay to identify small molecule antagonists of the sonic hedgehog signaling (Shh) pathway (AID 1259369); further: nearly all actives have a fitted effect of over 45% in size; further: potency means the concentration at half of the fitted maximal effect
Method in brief: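 Screening used 3T3Gli1-Luc cells at 2,000 per well, compounds delivered in DMSO, and conditioned medium as agonist stimulus; plates incubated 24hr at 37 C and 5% CO2 before a 30min luciferase step.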

[2] = biological target: Estrogen receptor beta (Homo sapiens) (UniProt Q92731); assay: qHTS assay to identify small molecule agonists of the estrogen receptor beta (ER-beta) signaling pathway (AID 1259377; active means well fitted activation curve with a large enough effect in the signal ratio in the repeat runs, not every such curve was filed as active; the % refers to the signal ratio)
Method in brief: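 Screening used GripTite ER-beta-UAS-bla cells held in 2% charcoal-stripped FBS medium. After overnight (16 hr) compound incubation at 37C, beta-lactamase activity was detected with a FRET substrate by fluorescence.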

[3] = biological target: Estrogen receptor beta (Homo sapiens) (UniProt Q92731); assay: qHTS assay to identify small molecule antagonists of the estrogen receptor beta (ER-beta) signaling pathway (AID 1259378; active means well fitted inhibition curve with a large enough effect in the signal ratio in the repeat runs, not every such curve was filed as active; the % refers to the signal ratio; further: potency means the concentration at half of the fitted maximal effect)
Method in brief: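 Antagonist mode: compounds added to beta-lactamase reporter HEK293T ER-beta-UAS cells stimulated with E2 (1nM final), 16 hr at 37C. LiveBLAzer B/G FRET substrate, 2 hours room temperature, fluorescence read-out.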

[4] = qHTS assay to identify small molecule agonists of the estrogen receptor beta (ER-beta) signaling pathway - cell viability counter screen (AID 1259380; active means well fitted curve in the direction sought with a large enough effect in the repeat runs; an effect the other way counts as inactive or inconclusive; further: nearly all actives have a fitted effect of over 30% in size)
Method in brief: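 Viability of ER-beta-UAS-bla HEK293T cells was determined by CellTiter-Glo luminescence following 16 hr treatment with test compounds at 37C.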

[5] = qHTS assay to identify small molecule antagonists of the estrogen receptor beta (ER-beta) signaling pathway - cell viability counter screen (AID 1259382; active means well fitted curve in the direction sought with a large enough effect in the repeat runs; an effect the other way counts as inactive or inconclusive; further: nearly all actives have a fitted effect of over 55% in size; further: potency means the concentration at half of the fitted maximal effect)
Method in brief: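 Tox21 10K library tested in qHTS format on ER-beta-bla HEK293T cells stimulated with 1nM E2; 16 hr treatment at 37C. Same-well CellTiter-Glo luminescence served as the cell viability measure.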

[6] = biological target: Estrogen receptor (Homo sapiens) (UniProt P03372); assay: qHTS assay to identify small molecule agonists of the estrogen receptor alpha (ER-alpha) signaling pathway in the presence of an antagonist (AID 1259383); further: top concentration of the series differs between compounds; nearly all actives have a fitted effect of over 15% in size
Method in brief: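 In VM7Luc4E2 cells, 4,000 per well, compounds at 15 concentrations were co-incubated 22hr at 37C with 10.0nM final ICI-182,780. Luminescence from the stably transfected 4×ERE-luciferase reporter was recorded 30min after ONE-Glo addition.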

[7] = qHTS assay to identify small molecule agonists or antagonists of the thyroid stimulating hormone receptor (TSHR) signaling pathway - wild type cell line counter screen (AID 1259384)
Method in brief: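 Counter screen in untransfected Hek293: compounds (15-point titration, triplicate) plus phosphodiesterase inhibitor Ro20-1724 added after 18 h plating; 30 min RT. Intracellular cAMP via competitive d2/cryptate immunoassay, 1 h incubation.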

[8] = biological target: Thyrotropin receptor (Homo sapiens) (UniProt P16473); assay: qHTS assay to identify small molecule antagonists of the thyroid stimulating hormone receptor (TSHR) signaling pathway (AID 1259385); further: nearly all actives have a fitted effect of over 20% in size
Method in brief: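 Antagonist mode: compound-treated TSHR-expressing HEK293 cells were stimulated with 1.5 ng/mL TSH (final) in presence of Ro20-1724 for 30 min at RT. HTRF cAMP detection after 1 h; each compound tested at 15 concentrations, triplicate.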

[9] = qHTS assay to identify small molecule agonists of the estrogen receptor alpha (ER-alpha) signaling pathway in the presence of an antagonist - cell viability counter screen (AID 1259386; active means well fitted curve in the direction sought with a large enough effect in the repeat runs; an effect the other way counts as inactive or inconclusive;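 further: cells exposed to compounds for 22 h at 37 °C before the viability read; nearly all actives have a fitted effect of over 30% in size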; further: potency means the concentration at half of the fitted maximal effect)
Method in brief: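 Fluorescent CellTiter-Fluor viability signal from VM7Luc4E2 cells, with the reagent added during the final hour of a 22hr compound exposure at 37C in the presence of 10.0nM ICI-182,780.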

[10] = biological target: Progesterone receptor (Homo sapiens) (UniProt P06401); assay: qHTS assay to identify small molecule agonists of the progesterone receptor (PR) signaling pathway (AID 1346784); further: nearly all actives have a fitted effect of over 30% in size
Method in brief: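 Seed PR-UAS-bla HEK 293T cells (2% charcoal-stripped FBS), incubate 6 hr at 37C; add compounds in DMSO, 16 hr at 37C; add LiveBLAzer B/G substrate, 2 hr RT; read fluorescence intensity.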

[11] = biological target: Progesterone receptor (Homo sapiens) (UniProt P06401); assay: qHTS assay to identify small molecule antagonists of the progesterone receptor (PR) signaling pathway (AID 1346795; active means well fitted inhibition curve with a large enough effect in the signal ratio in the repeat runs, not every such curve was filed as active; the % refers to the signal ratio; further: potency means the concentration at half of the fitted maximal effect)
Method in brief: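 Screening used a GripTite HEK293T line with PR-responsive UAS-beta-lactamase. Cells were challenged with compound in the presence of 1 nM R5020 final for 16 hr at 37C; B/G FRET substrate, 2 hr room temperature, fluorescence.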

[12] = qHTS assay to identify small molecule antagonists of the progesterone receptor (PR) signaling pathway - cell viability counter screen (AID 1346798; active means well fitted curve in the direction sought with a large enough effect in the repeat runs; an effect the other way counts as inactive or inconclusive; further: series mostly up to about 92 µM; nearly all actives have a fitted effect of over 50% in size)
Method in brief: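 Measures cytotoxicity in parallel with the PR antagonist reporter read: HEK293T PR-UAS-bla cells get compound and R5020 for 16 hr, and remaining viable cells are quantified by CellTiter-Glo luminescence.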

[13] = qHTS assay to identify small molecule agonists of the progesterone receptor (PR) signaling pathway - cell viability counter screen (AID 1346799); further: nearly all actives have a fitted effect of over 45% in size
Method in brief: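 Using the same plates as the PR reporter screen, HEK293T PR-UAS-bla cells received compounds for 16 hr at 37C and were then lysed with CellTiter-Glo; luminescence was read 30 min later at room temperature.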

[14] = qHTS assay to identify small molecule antagonists of the TGF-beta/Smad signaling pathway - cell viability counter screen (AID 1346824; active means well fitted curve in the direction sought with a large enough effect in the repeat runs; an effect the other way counts as inactive or inconclusive; further: nearly all actives have a fitted effect of over 50% in size)
Method in brief: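 Cytotoxicity counter-screen run in the same wells as the beta-lactamase Smad reporter read: CellTiter-Glo luminescence after 30 min at room temperature. HEK 293T SBE-bla cells had 5 hr compound exposure at 37 C with TGF-beta1 (0.25 ng/mL stock).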

[15] = qHTS assay to identify small molecule agonists of the TGF-beta/Smad signaling pathway - cell viability counter screen (AID 1346829; active means well fitted curve in the direction sought with a large enough effect in the repeat runs; an effect the other way counts as inactive or inconclusive; further: top concentration of the series differs between compounds; nearly all actives have a fitted effect of over 45% in size)
Method in brief: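 Luminescence from CellTiter-Glo, read after a 30 min room-temperature incubation, gives cell viability of SBE-bla HEK 293T cells treated 5 hr with compounds at 37 C.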

[16] = qHTS assay to identify small molecule agonists of the TGF-beta/Smad signaling pathway (AID 1346859; active means well fitted activation curve with a large enough effect in the signal ratio in the repeat runs, not every such curve was filed as active; the % refers to the signal ratio; further: series mostly up to about 77 µM)
Method in brief: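 Beta-lactamase reporter activity downstream of Smad binding elements was measured in stably transfected HEK 293T cells; compounds were incubated for 5 hr, substrate for 2 hr at room temperature.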

[17] = biological target: Thyrotropin-releasing hormone receptor (Homo sapiens) (UniProt P34981); assay: qHTS assay to identify small molecule antagonists of the thyrotropin-releasing hormone receptor (TRHR) signaling pathway (AID 1346877; active means well fitted inhibition curve with a large enough effect in the repeat runs, not every such curve was filed as active; further: series mostly up to about 51 µM)
Method in brief: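 In this cell-based calcium flux format, HEK293 cells expressing TRHR received test compound for 5 min before the agonist TRH (1 nM final). Dye loading lasted 2 h at 37 °C.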

[18] = biological target: Thyrotropin-releasing hormone receptor (Homo sapiens) (UniProt P34981); assay: qHTS assay to identify small molecule agonists of the thyrotropin-releasing hormone receptor (TRHR) signaling pathway (AID 1346891); further: series mostly up to about 58 µM
Method in brief: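 Overnight-plated (18 h, 37 °C, 5% CO2) TRHR-Hek293 cells; 2 h calcium dye at 37 °C; compound in DMSO; 3-min kinetic fluorescence read.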

[19] = qHTS assay to identify small molecule agonists of the androgen receptor (AR) signaling pathway in the presence of an antagonist - cell viability counter screen (AID 1259379; active means well fitted curve in the direction sought with a large enough effect in the repeat runs; an effect the other way counts as inactive or inconclusive;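 further: MDA-kb2 human breast cancer cells carrying an MMTV luciferase reporter; series mostly up to about 92 µM; nearly all actives have a fitted effect of over 25% in size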)
Method in brief: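 In MDA-kb2 cells (human breast carcinoma, MMTV-luciferase), compounds at 15 concentrations plus 3.0uM nilutamide; 16 hr, 37C, 0% CO2; CellTiter-Fluor fluorescence read for viability.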

[20] = biological target: Androgen receptor (Homo sapiens) (UniProt P10275); assay: qHTS assay to identify small molecule agonists of the androgen receptor (AR) signaling pathway in the presence of an antagonist (AID 1259381); further: nearly all actives have a fitted effect of over 15% in size
Method in brief: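 Here, 15-concentration compound series were pin-transferred onto MDA-kb2 MMTV-luciferase cells already dosed with nilutamide (3.0uM final). After 16hr at 37C, ONE-Glo was added and luminescence read 30min later at room temperature.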

Estrogen receptor (Homo sapiens), sequence (P03372 whole entry, looked up): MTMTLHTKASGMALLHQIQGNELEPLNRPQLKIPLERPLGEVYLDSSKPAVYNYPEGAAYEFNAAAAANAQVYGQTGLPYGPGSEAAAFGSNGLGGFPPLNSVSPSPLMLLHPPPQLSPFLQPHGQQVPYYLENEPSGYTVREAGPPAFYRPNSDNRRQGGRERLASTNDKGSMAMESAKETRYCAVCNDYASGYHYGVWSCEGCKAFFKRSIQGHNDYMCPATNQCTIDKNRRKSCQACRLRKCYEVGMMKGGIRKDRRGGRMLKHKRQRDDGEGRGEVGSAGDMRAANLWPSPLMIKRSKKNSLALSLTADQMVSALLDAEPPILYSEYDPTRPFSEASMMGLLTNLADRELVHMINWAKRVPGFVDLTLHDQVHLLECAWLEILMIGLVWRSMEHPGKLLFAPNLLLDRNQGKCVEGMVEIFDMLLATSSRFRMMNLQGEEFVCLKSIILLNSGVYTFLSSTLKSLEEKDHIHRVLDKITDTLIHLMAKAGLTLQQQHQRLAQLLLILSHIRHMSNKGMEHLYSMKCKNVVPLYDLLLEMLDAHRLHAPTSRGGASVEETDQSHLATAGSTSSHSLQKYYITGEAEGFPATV
Estrogen receptor beta (Homo sapiens), sequence (Q92731 whole entry, looked up): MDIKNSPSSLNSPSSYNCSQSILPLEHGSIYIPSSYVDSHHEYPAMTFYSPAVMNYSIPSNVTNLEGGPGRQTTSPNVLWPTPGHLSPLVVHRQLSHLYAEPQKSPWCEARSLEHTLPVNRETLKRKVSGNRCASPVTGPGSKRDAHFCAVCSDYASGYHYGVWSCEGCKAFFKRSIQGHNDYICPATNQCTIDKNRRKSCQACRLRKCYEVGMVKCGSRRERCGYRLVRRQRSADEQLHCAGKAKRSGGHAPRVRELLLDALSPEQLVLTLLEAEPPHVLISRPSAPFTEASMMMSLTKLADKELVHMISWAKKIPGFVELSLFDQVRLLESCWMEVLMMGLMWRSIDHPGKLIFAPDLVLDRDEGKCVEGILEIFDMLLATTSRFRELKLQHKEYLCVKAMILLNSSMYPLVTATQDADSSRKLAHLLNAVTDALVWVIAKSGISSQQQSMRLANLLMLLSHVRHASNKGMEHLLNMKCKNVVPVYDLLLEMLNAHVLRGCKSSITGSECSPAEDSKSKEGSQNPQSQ
Thyrotropin-releasing hormone receptor (Homo sapiens), sequence (P34981 whole entry, looked up): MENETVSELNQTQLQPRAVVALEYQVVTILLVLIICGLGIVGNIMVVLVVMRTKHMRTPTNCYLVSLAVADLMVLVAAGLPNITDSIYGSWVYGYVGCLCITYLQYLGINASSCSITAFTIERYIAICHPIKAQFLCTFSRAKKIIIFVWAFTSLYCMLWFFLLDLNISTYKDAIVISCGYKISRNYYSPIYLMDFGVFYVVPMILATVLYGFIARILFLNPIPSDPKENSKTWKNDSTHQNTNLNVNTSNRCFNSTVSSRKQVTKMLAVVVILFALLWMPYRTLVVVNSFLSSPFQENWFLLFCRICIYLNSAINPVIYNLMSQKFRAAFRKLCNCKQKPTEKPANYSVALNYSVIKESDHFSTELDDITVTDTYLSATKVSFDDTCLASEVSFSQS
Progesterone receptor (Homo sapiens), sequence (P06401 whole entry, looked up): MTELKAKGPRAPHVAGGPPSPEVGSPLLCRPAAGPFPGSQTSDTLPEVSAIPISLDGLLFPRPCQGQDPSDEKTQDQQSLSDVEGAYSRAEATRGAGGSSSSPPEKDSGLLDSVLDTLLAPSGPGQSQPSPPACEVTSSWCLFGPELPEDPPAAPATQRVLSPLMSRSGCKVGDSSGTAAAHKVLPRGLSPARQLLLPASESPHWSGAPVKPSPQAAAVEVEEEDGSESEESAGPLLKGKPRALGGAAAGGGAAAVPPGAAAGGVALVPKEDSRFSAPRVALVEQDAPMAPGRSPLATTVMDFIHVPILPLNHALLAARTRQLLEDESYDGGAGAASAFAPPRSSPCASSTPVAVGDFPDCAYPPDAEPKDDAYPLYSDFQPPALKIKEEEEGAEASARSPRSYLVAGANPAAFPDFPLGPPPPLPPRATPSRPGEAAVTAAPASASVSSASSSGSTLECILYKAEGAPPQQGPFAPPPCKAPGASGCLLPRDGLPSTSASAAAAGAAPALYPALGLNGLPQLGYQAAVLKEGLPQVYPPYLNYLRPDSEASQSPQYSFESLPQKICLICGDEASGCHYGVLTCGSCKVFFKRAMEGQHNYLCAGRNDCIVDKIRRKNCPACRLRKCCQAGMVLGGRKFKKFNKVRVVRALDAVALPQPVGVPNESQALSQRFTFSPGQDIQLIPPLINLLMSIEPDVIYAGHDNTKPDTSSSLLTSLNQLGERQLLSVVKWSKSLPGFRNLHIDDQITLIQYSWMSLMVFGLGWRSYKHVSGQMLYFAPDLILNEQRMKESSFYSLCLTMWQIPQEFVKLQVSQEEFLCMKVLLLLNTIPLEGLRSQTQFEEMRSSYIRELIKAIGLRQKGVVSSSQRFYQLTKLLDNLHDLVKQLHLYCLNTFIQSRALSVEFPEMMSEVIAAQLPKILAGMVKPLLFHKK
Thyrotropin receptor (Homo sapiens), sequence (P16473 whole entry, looked up): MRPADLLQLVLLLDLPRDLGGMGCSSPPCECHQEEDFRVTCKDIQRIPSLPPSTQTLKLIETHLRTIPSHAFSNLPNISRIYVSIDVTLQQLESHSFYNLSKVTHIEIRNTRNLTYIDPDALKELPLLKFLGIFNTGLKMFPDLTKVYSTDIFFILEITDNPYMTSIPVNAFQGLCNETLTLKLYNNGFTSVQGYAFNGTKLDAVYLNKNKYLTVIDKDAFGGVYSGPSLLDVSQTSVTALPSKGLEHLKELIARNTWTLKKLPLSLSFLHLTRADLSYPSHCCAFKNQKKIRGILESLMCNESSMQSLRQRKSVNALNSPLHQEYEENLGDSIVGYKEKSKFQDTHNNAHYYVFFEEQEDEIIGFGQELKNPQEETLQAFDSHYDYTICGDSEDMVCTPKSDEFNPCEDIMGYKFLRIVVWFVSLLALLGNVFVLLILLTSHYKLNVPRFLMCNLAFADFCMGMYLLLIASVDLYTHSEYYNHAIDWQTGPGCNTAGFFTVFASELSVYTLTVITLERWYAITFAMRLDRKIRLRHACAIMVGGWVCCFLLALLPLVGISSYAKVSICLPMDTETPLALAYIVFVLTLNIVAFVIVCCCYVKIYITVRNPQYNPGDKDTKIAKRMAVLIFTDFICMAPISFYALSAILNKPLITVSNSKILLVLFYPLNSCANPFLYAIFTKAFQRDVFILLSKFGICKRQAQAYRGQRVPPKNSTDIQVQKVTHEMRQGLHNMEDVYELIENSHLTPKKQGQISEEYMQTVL
Androgen receptor (Homo sapiens), sequence (P10275 whole entry, looked up): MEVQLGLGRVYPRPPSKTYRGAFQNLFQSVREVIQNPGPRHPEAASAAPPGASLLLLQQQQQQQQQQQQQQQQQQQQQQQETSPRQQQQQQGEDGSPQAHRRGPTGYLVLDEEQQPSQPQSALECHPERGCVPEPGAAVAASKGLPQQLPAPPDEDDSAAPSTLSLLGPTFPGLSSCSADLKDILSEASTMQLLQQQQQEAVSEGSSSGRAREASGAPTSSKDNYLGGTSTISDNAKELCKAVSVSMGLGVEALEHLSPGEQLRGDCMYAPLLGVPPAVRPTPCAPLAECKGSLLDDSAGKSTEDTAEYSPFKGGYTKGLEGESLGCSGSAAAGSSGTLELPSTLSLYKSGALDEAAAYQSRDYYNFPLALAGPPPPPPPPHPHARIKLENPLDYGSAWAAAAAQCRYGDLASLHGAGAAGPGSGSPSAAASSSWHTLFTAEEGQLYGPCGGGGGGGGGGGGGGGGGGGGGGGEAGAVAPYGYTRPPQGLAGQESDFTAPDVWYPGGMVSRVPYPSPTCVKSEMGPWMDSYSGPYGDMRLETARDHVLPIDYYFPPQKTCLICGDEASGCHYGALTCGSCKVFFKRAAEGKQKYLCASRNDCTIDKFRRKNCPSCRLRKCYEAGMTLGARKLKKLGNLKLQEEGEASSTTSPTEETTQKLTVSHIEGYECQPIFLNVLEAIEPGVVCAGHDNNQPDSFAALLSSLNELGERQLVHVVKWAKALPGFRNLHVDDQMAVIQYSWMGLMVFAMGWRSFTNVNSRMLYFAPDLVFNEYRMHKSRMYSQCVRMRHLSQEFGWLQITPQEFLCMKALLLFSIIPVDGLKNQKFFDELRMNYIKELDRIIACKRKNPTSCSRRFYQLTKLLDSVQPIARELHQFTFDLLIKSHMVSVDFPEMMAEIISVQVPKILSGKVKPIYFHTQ

| SMILES | Potency [1] | Potency [2] | Potency [3] | Potency [4] | Potency [5] | Potency [6] | outcome [7] | Potency [8] | Potency [9] | Potency [10] | Potency [11] | Potency [12] | Potency [13] | Potency [14] | Potency [15] | outcome [16] | Potency [17] | outcome [18] | Potency [19] | Potency [20] |
| --- | --- | --- | --- | --- | --- | --- | --- | --- | --- | --- | --- | --- | --- | --- | --- | --- | --- | --- | --- | --- |
| CN[C@@H](C)[C@H](O)c1ccccc1 | inactive | inactive | inactive | inactive | inactive | inactive | inactive | inactive | inactive | inactive | inactive | inactive | inactive | inactive | inactive | inactive | inactive | inactive |  |  |
| CC(C)(C)c1ccc(CCOc2ncnc3ccccc23)cc1 | inactive | inactive | inactive | inactive | inactive | inactive | inactive | inactive | inactive | inactive | inactive | inactive | inactive | inactive | inactive | inactive | inactive | inactive |  |  |
| FC(F)OC(F)(F)C(F)Cl (centres undefined) | inactive | inactive | inactive |  | inactive |  | inactive | inactive | inactive | inactive | inactive | inactive | inactive | inactive |  | inactive | inactive | inactive | inactive | inactive |
| O=C(O)C(F)(F)C(F)(F)C(F)(F)C(F)(F)C(F)(F)F | inactive | inactive | inactive |  | inactive | inactive |  | inactive |  | inactive | inactive | inactive | inactive | inactive | inactive | inactive | inactive | inactive | inactive |  |
| Cc1nc(N(C)C)nc(OC(=O)N(C)C)c1C | inactive | inactive | inactive |  | inactive | inactive | inactive | inactive | inactive | inactive | inactive | inactive | inactive | inactive | inactive | inactive | inactive | inactive | inactive |  |
| CCCN(CCC)C(=O)Cc1c(-c2ccc(Cl)cc2)nc2ccc(Cl)cn12 | inactive | inactive | inactive |  |  | inactive | inactive | inactive |  | inactive | 10.6 µM (active) | inactive | inactive | inactive | inactive | inactive | inactive | inactive | inactive |  |
| CN1C[C@H](C(=O)N[C@]2(C)O[C@@]3(O)[C@@H]4CCCN4C(=O)[C@H](Cc4ccccc4)N3C2=O)C=C2c3cccc4[nH]cc(c34)C[C@H]21 | 3.87 µM (active) | inactive | 27.4 µM (active) |  | 54.7 µM (active) | inactive | inactive | inactive | 24.4 µM (active) and 20.2 µM (active) | inactive | 48.8 µM (active) and inactive | inactive | inactive | inactive |  | inactive | inactive | inactive |  |  |
| Cc1ccc(N)c(C)c1 | inactive | inactive | inactive | inactive | inactive |  |  |  | inactive | inactive | inactive | inactive | inactive | inactive | inactive | inactive | inactive | inactive | inactive |  |
| Cc1ncc(C[n+]2csc(CCO)c2C)c(N)n1 | inactive | inactive | inactive | inactive | inactive |  | inactive | inactive | inactive |  |  | inactive | inactive | inactive | inactive | inactive | inactive | inactive | inactive |  |
| CC(O)CN1CCN(CC(=O)[O-])CCN(CC(=O)[O-])CCN(CC(=O)[O-])CC1.[Gd+3] (centres undefined) | inactive | inactive | inactive | inactive | inactive | inactive | inactive | inactive | inactive |  |  | inactive | inactive | inactive |  | inactive | inactive | inactive |  |  |
| CCC(C)Cl (centres undefined) | inactive | inactive | inactive | inactive | inactive | inactive | inactive | inactive | inactive | inactive | inactive | inactive | inactive | inactive | inactive | inactive | inactive | inactive |  |  |
| CCCCOC(=O)CCC(=O)OCCCC | inactive | inactive | inactive |  | inactive |  | inactive | inactive | inactive | inactive | inactive | inactive | inactive | inactive | inactive | inactive | inactive | inactive | inactive |  |
| O=P(OCC(Br)CBr)(OCC(Br)CBr)OCC(Br)CBr (centres undefined) | inactive | inactive | 23.1 µM (active) |  | inactive | inactive | inactive | inactive | inactive | inactive | 5.8 µM (active) | inactive | inactive | inactive | inactive | inactive | inactive | inactive |  | inactive |
